Where “and” joins values, the source holds several entries; their conditions need not be identical. Identical values can stand only once. Results filed as inconclusive are left out. Some structures have more than one record in an assay (separate samples or runs), and their calls can disagree. Calls of active or inactive are those of the source. The call rests on the fitted dose curve; in most records, active means well fitted cell-killing curve with a large enough effect; inconclusive means small, poorly fitted or top-dose-only effect, or effect the other way; inactive means no such curve, though single readings can be large or run the other way.
assay: Viability qHTS for spleen associated tyrosine kinase inhibitor (SYKi) naive MV4-11 cells (AID 1963823); details: MV4-11 AML viability, CellTiter-Glo luminescence, 72 h; series mostly up to 45 µM; viability (% of control): at the top concentration; further: nearly all actives have a fitted effect of over 40% in size
Outline: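 Seeding of 500 SYKi-naive MV4-11 cells per well onto pre-dispensed compounds preceded a 72 hr incubation at 37 C. Luminescent CellTiter-Glo signal, read after 10 min at room temperature, reflected viable cells.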
Potency means the concentration at half of the fitted maximal effect.

Question: With `CC(C)c1cc(C(=O)N2Cc3ccc(CN4CCN(C)CC4)cc3C2)c(O)cc1O` as the compound, how does the Potency read?
Answer: The Potency was 33.2 nM (active).

Question: For `COc1cc2ncnc(Nc3cccc(Cl)c3)c2cc1OC`, which Potency is on record?
Answer: Its Potency is 4.61 µM (active) and 5.17 µM (active).

Question: For `CNCCCC12CCC(c3ccccc31)c1ccccc12`, which Potency is on record?
Answer: Its Potency is 18.8 µM (active) and 14.6 µM (active).

Question: Which Potency does the source give for `COc1ccc(-c2cc3c(C)nc(N)nc3n(C3CCC(OCCO)CC3)c2=O)cn1` (stereo not drawn) here?
Answer: The Potency was 105 nM (active).

assay: Viability qHTS for spleen associated tyrosine kinase inhibitor (SYKi) drug resistant MV4-11 cells (AID 1963824); details: SYKi-resistant MV4-11 viability, CellTiter-Glo, 72 h; series mostly up to 45 µM; viability, % of control: at the top concentration; further: nearly all actives have a fitted effect of over 35% in size
Outline: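 SYK-inhibitor-resistant MV4-11 AML cells were seeded at 500 per well onto compound and cultured 72 hours (37 °C, 5% CO2). CellTiter-Glo was then added, and after 10 min at room temperature, luminescence gave viability.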

Question: For `FC(F)c1nc2ccccc2n1-c1nc(N2CCOCC2)nc(N2CCOCC2)n1`, which Potency is on record?
Answer: Its Potency is 820 nM (active) and 525 nM (active).

Question: For `OCCNC1CCCc2c1[nH]c1ccc(-c3ccccc3)cc21` (stereo not drawn), which Potency is on record?
Answer: The Potency was 8.33 µM (active).

Question: For `Cc1ccc(C(=O)Nc2ccc(CN3CCN(C)CC3)c(C(F)(F)F)c2)cc1C#Cc1cnc2cccnn12`, which Potency is on record?
Answer: The Potency was 0.0053 µM (active).

Question: Which “viability, % of control” value does the source give for `CNC(=O)c1c(-c2ccc(F)cc2)oc2cc(N(CCO)S(C)(=O)=O)c(C3CC3)cc12` here?
Answer: Its value is 80.1% (inactive).

Question: For `NC1(c2ccc(-c3nc4ccn5c(=O)[nH]nc5c4cc3-c3ccccc3)cc2)CCC1`, which Potency is on record?
Answer: The Potency was 11.9 µM (active) and 8.2 µM (active) and 5.9 µM (active).

Question: With `CN(C)CCOC(c1ccccc1)c1ccccc1` as the compound, how does the “viability, % of control” value read?
Answer: The value was 72.1% (inactive).

Question: With `COc1cc2nc(N3CCN(C(=O)c4ccco4)CC3)nc(N)c2cc1OC` as the compound, how does the Potency read?
Answer: The Potency was 11.6 µM (active).

Question: For `c1nc2nc(Nc3ccc(N4CCOCC4)cc3)nc(NC3CCCCC3)c2[nH]1`, which Potency is on record?
Answer: Its Potency is 317 nM (active) and 366 nM (active).

Question: Which Potency does the source give for `CN1CCN(c2cc(C(=O)Nc3ccc4c(c3)-c3c(c(C(N)=O)nn3-c3ccc(F)cc3)CC4)c(Cl)cn2)CC1` here?
Answer: The Potency was 2.59 µM (active).

Question: Which Potency does the source give for `Cn1c(=O)c2c(ncn2CC(O)CO)n(C)c1=O` (stereo not drawn) here?
Answer: The Potency was “inactive”.

Question: For `Cc1nc(N)sc1-c1ccnc(Nc2ccc(N3CCOCC3)cc2)n1`, which Potency is on record?
Answer: The Potency was 0.164 µM (active).

Question: Which Potency does the source give for `N#CCNC(=O)c1ccc(-c2ccnc(Nc3ccc(N4CCOCC4)cc3)n2)cc1` here?
Answer: Its Potency is 580 nM (active) and 934 nM (active).

Question: With `COc1cc(-c2nn(C3CCC(N4CCN(C(C)=O)CC4)CC3)c3ncnc(N)c23)ccc1NC(=O)c1cc2ccccc2n1C` (stereo not drawn) as the compound, how does the Potency read?
Answer: Its Potency is 2.95 µM (active).

Question: With `O=C(Nc1ccc(OC(F)(F)F)cc1)c1sccc1NCc1ccnc2ccccc12` as the compound, how does the Potency read?
Answer: The Potency was 4.68 µM (active) and 5.8 µM (active).

Question: Which Potency does the source give for `C[C@H](NC(=O)C(=O)Nc1ccccc1C(C)(C)C)C(=O)N[C@@H](CC(=O)O)C(=O)COc1c(F)c(F)cc(F)c1F` here?
Answer: Its Potency is 1.86 µM (active).

Question: For `CC1CCC(C(=O)N(c2cc(C#CC(C)(C)C)sc2C(=O)O)C2CCC(O)CC2)CC1` (stereo not drawn), which Potency is on record?
Answer: Its Potency is 11.8 µM (active) and 14.6 µM (active).

Question: For `CC(Oc1ccc(O)cc1)(P(=O)(O)O)P(=O)(O)O`, which “viability, % of control” value is on record?
Answer: Its value is 92.6% (inactive).

Question: With `Cc1cn[nH]c1` as the compound, how does the Potency read?
Answer: The Potency was “inactive and 18.6 µM (active)”.

Question: Which Potency does the source give for `C[C@]12C=CC(=O)C=C1CC[C@@H]1[C@@H]2C(=O)C[C@@]2(C)[C@H]1CC[C@]2(O)C(=O)CO` here?
Answer: The Potency was “inactive”.

Question: Which Potency does the source give for `CNC(=O)c1c(F)cccc1Nc1nc(Nc2cc3c(cc2OC)CCN3C(=O)CN(C)C)nc2[nH]ccc12` here?
Answer: Its Potency is 2.91 µM (active) and 4.68 µM (active).

Question: Which “viability, % of control” value does the source give for `c1cnc2cc3c(cc2n1)C1CNCC3C1` here?
Answer: The value was 91.5% (inactive).

Question: With `CCCCCCCCCC(=O)N[C@@H](Cc1c[nH]c2ccccc12)C(=O)N[C@H](CC(N)=O)C(=O)N[C@@H](CC(=O)O)C(=O)N[C@@H]1C(=O)NCC(=O)N[C@@H](CCCN)C(=O)N[C@@H](CC(=O)O)C(=O)N[C@H](C)C(=O)N[C@@H](CC(=O)O)C(=O)NCC(=O)N[C@H](CO)C(=O)N[C@@H]([C@@H](C)CC(=O)O)C(=O)N[C@@H](CC(=O)c2ccccc2N)C(=O)O[C@@H]1C` as the compound, how does the Potency read?
Answer: The Potency was 68.5 nM (active) and inactive.

Question: Which Potency does the source give for `S=C(NCc1ccc2c(c1)OCO2)N1CCN(c2ncnc3c2oc2ccccc23)CC1` here?
Answer: Its Potency is 1.86 µM (active).

Question: Which Potency does the source give for `C[C@H](Cc1ccc(O)c(O)c1)[C@@H](C)Cc1ccc(O)c(O)c1` here?
Answer: The Potency was 1.86 µM (active) and 1.03 µM (active).

Question: With `c1ccc(CNc2nc(NCc3ccccc3)c3ccccc3n2)cc1` as the compound, how does the Potency read?
Answer: Its Potency is 2.09 µM (active).

Question: Which Potency does the source give for `NS(=O)(=O)c1ccc(Nc2nc(OCC3CCCCC3)c3[nH]cnc3n2)cc1` here?
Answer: Its Potency is 0.651 µM (active).

Question: Which Potency does the source give for `Nc1nc(N)c2nc(-c3cccc(O)c3)c(-c3cccc(O)c3)nc2n1` here?
Answer: Its Potency is 14.6 µM (active).

Question: Which Potency does the source give for `Cn1cnc2c1c(=O)[nH]c(=O)n2C` here?
Answer: Its Potency is “inactive”.

Question: For `O=C(CN1C(=O)C2(CCCC2)NC[C@H]1c1cc(F)cc(F)c1)Nc1ccc2c(c1)C[C@@]1(C2)C(=O)Nc2ncccc21`, which Potency is on record?
Answer: Its Potency is 18.6 µM (active).
